In the library only some 3.6% were active in any assay of this set; here they are far more common.
Pf apPOL inh: Pf-apPOL inhibitors, biochemical, fluorescence | inhibition, % at 10 µM | AID 1794808, 2022 | Recombinant Pf-apPOL, molecular beacon fluorescence, 1.5 h | 0.25% of 210,000 active
mHTT CaM bind: mutant huntingtin-calmodulin interaction inhibitors – biochemical, AlphaScreen, primary screen | P42858 | AlphaScreen His-mHTT/GST-CaM binding, luminescence | inhibition, % at 15 µM | 3.6% of 190,000 active | AID 1671202, 2021;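 note: 0% = both proteins with DMSO and 100% = one protein alone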
Target sequence (P42858 whole entry, looked up, stated change not applied): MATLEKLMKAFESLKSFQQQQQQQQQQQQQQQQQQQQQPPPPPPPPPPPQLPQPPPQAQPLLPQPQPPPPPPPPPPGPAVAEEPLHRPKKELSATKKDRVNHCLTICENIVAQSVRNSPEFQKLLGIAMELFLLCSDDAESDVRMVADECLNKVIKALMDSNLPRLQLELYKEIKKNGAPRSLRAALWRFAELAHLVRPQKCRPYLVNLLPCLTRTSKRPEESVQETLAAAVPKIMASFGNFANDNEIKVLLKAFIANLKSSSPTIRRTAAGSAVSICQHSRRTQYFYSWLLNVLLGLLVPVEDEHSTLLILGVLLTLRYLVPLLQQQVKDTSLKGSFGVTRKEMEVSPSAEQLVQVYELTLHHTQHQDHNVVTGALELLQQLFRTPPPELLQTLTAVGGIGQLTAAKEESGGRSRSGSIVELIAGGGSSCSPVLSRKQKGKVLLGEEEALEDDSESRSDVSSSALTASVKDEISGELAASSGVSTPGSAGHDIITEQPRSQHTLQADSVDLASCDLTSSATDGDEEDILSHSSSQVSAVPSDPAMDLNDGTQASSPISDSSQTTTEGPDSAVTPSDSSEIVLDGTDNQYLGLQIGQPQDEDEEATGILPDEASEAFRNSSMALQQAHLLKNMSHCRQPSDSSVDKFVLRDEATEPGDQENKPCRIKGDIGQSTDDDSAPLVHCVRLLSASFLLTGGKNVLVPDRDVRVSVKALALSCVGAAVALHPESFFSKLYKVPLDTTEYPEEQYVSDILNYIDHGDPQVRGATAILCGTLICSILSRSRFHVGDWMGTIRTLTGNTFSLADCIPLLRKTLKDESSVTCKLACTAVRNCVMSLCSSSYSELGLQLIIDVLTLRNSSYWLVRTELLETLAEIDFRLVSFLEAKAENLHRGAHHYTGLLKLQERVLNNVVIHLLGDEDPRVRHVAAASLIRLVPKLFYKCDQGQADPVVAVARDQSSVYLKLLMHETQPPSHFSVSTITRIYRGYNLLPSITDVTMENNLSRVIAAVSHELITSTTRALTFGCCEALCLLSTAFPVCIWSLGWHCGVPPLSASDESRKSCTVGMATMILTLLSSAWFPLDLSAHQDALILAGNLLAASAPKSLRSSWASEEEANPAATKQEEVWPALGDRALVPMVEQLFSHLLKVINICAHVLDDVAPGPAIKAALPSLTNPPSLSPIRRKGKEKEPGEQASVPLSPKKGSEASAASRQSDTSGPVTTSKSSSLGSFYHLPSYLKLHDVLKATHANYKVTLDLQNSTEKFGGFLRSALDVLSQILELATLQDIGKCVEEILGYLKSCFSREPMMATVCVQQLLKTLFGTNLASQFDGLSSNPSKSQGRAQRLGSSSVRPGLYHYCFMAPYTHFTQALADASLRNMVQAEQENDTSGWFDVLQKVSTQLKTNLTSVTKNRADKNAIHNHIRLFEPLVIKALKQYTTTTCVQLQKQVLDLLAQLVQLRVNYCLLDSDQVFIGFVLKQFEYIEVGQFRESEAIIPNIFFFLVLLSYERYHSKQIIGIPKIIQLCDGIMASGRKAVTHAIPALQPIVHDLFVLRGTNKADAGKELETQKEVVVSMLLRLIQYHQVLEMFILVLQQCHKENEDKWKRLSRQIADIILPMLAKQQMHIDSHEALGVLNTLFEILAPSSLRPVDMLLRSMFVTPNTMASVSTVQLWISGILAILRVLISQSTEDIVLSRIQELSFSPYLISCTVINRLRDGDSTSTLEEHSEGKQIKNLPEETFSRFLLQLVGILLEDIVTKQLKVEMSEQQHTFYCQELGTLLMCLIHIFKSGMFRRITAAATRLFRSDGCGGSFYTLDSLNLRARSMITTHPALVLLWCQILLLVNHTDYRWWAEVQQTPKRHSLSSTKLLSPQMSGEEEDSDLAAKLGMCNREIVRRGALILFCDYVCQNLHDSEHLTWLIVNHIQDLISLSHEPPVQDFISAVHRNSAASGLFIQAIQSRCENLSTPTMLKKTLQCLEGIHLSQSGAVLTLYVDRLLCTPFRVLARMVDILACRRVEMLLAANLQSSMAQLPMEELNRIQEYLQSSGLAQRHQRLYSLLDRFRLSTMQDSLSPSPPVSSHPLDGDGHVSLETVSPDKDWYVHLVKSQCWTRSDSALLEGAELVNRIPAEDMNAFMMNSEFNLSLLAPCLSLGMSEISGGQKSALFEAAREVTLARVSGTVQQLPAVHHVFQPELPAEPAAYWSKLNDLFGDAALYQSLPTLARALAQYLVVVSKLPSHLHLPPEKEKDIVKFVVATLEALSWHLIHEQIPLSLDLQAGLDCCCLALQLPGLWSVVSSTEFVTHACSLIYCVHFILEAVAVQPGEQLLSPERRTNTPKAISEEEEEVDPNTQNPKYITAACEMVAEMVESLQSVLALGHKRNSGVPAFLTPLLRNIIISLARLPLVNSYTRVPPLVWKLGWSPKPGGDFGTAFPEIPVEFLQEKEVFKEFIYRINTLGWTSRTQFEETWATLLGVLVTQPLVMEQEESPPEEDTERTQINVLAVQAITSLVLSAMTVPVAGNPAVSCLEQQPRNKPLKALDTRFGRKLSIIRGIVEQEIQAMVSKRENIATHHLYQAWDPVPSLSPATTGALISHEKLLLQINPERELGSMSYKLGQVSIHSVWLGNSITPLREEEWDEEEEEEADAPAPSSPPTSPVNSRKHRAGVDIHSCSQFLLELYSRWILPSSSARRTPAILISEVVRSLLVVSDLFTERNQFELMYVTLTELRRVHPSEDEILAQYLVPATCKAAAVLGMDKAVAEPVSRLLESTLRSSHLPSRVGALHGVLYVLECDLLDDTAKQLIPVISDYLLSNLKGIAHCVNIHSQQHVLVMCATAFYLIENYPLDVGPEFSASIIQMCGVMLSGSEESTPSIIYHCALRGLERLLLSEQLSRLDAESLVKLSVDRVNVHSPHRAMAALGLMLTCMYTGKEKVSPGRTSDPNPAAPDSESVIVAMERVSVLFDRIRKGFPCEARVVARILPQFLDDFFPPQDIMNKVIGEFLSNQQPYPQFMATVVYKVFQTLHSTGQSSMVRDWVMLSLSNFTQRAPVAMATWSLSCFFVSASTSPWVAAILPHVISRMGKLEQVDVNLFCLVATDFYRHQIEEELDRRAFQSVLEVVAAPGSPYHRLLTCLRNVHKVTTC
The depositor's hits bear a star; / = not tested or not shown. Cut-off read from the data, not from the text of the source: active = inhibition above about 50%; inactive = the rest.

SMILES | Pf apPOL inh | mHTT CaM bind
O=S(=O)(Nc1ccc(N2CCOCC2)cc1)c1ccc(Cl)cc1 | -2 | 7
COc1ccc(NC(NC(=O)c2ccc(Cl)cc2)C(Cl)(Cl)Cl)cc1 (centres undefined) | -8 | 57*
COc1ccc(C(=O)Nc2ccccc2C(=O)Nc2ccccc2C(=O)O)cc1 | -7 | 84*
CCNc1cc(N2CCC(CCC(=O)N3CCN(C4CCCCC4)CC3)CC2)ncn1 | -8 | 15
COc1ccc(C(=O)C=Cc2ccc3c(c2)OCCO3)c(OCc2ccccc2)c1 | -22 | 16
O=C(Nc1cccc(-c2nc3ncccc3o2)c1)c1cccc(Cl)c1Cl | -8 | 20
Oc1ccc2ccccc2c1N=Nc1ccccc1 | / | 84*
COc1ccc(-c2nc3n(n2)C(c2ccccc2)C2=C(CC(C)(C)CC2=O)N3)cc1 (centres undefined) | -4 | 52*
CCc1nc(NCCN(CC)CC)c(C#N)c2c1COC(C)(C)C2 | -4 | -5
CC(C)c1ccc(OCC(=O)Nc2nnc(C3CC(=O)N(c4ccc(F)cc4)C3)o2)cc1 (centres undefined) | -5 | 14
O=C(Nc1cccc(Cl)c1)c1ccc([N+](=O)[O-])cc1Cl | 4 | 16
O=C(N1CCC(n2nc(-c3ccsc3)ccc2=O)CC1)C1(c2ccccc2)CC1 | -2 | -1
COc1ccc(C2Nc3ccc4ncccc4c3C3=C2C(=O)CC(C)(C)C3)c(OC)c1 (centres undefined) | -4 | 34
O=c1nc(/C=C/c2cccn2-c2ccc([N+](=O)[O-])cc2)cc(C(F)(F)F)[nH]1 | -1 | 8
Cc1ccc(NC(=O)N2CCCC(CCC(=O)N3CCC4(CC3)OCCO4)C2)cc1 (centres undefined) | -7 | 14
O=C(NCCNC(=O)c1ccc(F)c(F)c1)c1ccc(NC(=O)c2ccc(F)cc2)cc1 | 38 | 69*
Nc1ccc(S(=O)(=O)NCCC2=CCCCC2)cc1 | -7 | -2
Cc1ccc(S(=O)(=O)N=C2C=CC(=O)c3ccccc32)c(C)c1 | 4 | 86*
CC(=O)NC(c1cccc(Cl)c1)c1cc(Cl)c2cccnc2c1O (centres undefined) | -3 | 100*
O=C(Nc1ccc2c(c1)OCO2)N1CCN(c2ccc3nnc(C4CC4)n3n2)CC1 | -4 | 8
CCCNC(=O)C1CCN(c2nc3ccc(-c4cccs4)nc3s2)CC1 | 0 | 9
Cc1cccc(C(=O)NCCC2CCN(C(=O)c3ccc(F)cc3)CC2)c1 | 1 | 9
CC(=O)N1CCCC1c1nc2cc(-c3ccc(N(C)C)cc3)ccc2o1 (centres undefined) | -10 | 86*
Cc1ccc(NC(=O)c2c(-c3c(Cl)cccc3Cl)noc2C)c([N+](=O)[O-])c1 | 6 | 19
Cc1ccc(Nc2nc(-c3ccccn3)cs2)cc1 | -4 | 93*
SMILES | Pf apPOL inh | mHTT CaM bind
COc1ccccc1NC(=O)c1cc2c(n1C)CCN(Cc1ccc(F)cc1)C2 | -2 | 63*
Cc1nc([N+](=O)[O-])c(N2CCN(C3c4ccccc4-c4ccccc43)CC2)n1Cc1ccccc1 | 3 | 4
COCCN1CCC(N2CCCN(C(=O)c3cc(Cl)ccc3F)CC2)C1=O (centres undefined) | 6 | -4
Cc1cc(=O)[nH]c(-c2cnccn2)n1 | -17 | 94*
Nc1nccc(-c2ccc(NS(=O)(=O)c3cccc(C(F)(F)F)c3)cc2)n1 | -2 | /
O=C(NNc1nc(-c2ccccc2)c2cc(Br)ccc2n1)C12CC3CC(CC(C3)C1)C2 | -5 | 2
O=C(c1ccc(F)cc1)N1CCN(c2nnc3ccccn23)CC1 | -2 | -2
Cc1ccc(NC(=O)Cc2nc(-c3ccccn3)n[nH]2)cc1 | -6 | 69*
Cc1ccnc(NC(=O)C2Oc3ccccc3OC2C)c1 (centres undefined) | 1 | -5
CC(C)C[C@@H](COCc1ccc(F)cc1)N1CCN(C(=O)c2cccc(C(F)(F)F)c2)CCC1=O | -5 | 60*
Cc1ccc(C(=O)Nc2nnc3ccccn23)s1 | -10 | 91*
Cc1ccc(-n2cc(C(=O)N3CCCC3)c3ccccc3c2=O)cc1C | -6 | 10
O=[N+]([O-])c1cccc(NC2OCC(O)C(O)C2O)c1 (centres undefined) | 1 | 7
CCOc1ccc(CN2CCc3nc(N4CCC(C)CC4)ncc3C2)cc1 | -4 | 27
Cc1cc(C)nc(SCC(=O)Nc2ccc(OC(F)(F)F)cc2)n1 | -4 | 3
CCn1nccc1C(=O)N1CCCC1c1c(C)noc1C (centres undefined) | -2 | -4
C[C@H](c1ccccc1)N1C[C@H](COCc2ccccc2)Oc2cc(N3CCC[C@H]3CO)ccc2S1(=O)=O | -7 | -2
COc1ccc(C(CNS(=O)(=O)c2cccs2)N2CCN(C)CC2)cc1 (centres undefined) | -6 | -26
COc1cc2c(cc1OC)C(C(=O)Nc1cc(C)ccn1)C1c3ccccc3CCN1C2=O (centres undefined) | -1 | 69*
Cc1cccn2c(=O)c3cc(C(=O)NCc4ccccc4)c(=N)n(Cc4cccnc4)c3nc12 | -12 | 1
CCc1ccc(NC(=O)N2CCCC(C)(C(=O)NCc3ccccc3C)C2)cc1 (centres undefined) | 1 | 6
COc1ccccc1C1Nc2ccccc2NC2=C1C(=O)CC(c1ccc(Cl)cc1)C2 (centres undefined) | -11 | 5
CC(C(=O)N1CCOCC1)C1CCN(S(=O)(=O)c2cccs2)CC1 (centres undefined) | -2 | -3
Cc1ccc(C(=O)CC(=O)c2ccccc2C)c(O)c1 | 4 | 37
CC(C)C(=O)NC(c1ccco1)c1ccc2cccnc2c1O (centres undefined) | 1 | 100*
SMILES | Pf apPOL inh | mHTT CaM bind
Cc1nn(C)cc1Br | / | -2
COc1cccc(CNC(=O)c2cc3n(n2)CCCN(Cc2ccc(C)cc2)C3=O)c1 | -3 | 3
CCCOc1ccc(C(Nc2ccccn2)c2ccc3cccnc3c2O)cc1 (centres undefined) | -7 | 97*
CCOc1cccc(C2CC(c3ccc(C)c(C)c3)=NC3(CCN(C)CC3)N2)c1O (centres undefined) | 2 | 7
Cc1nc(-c2ccc(C(=O)N(C)Cc3ccccc3)cc2)cs1 | -11 | 2
O=C1OCCN1C(=O)[C@H]1[C@H](c2ccccc2)C(c2ccc(F)cc2)=NN1c1ccc(Br)cc1 | -1 | 31
CN1CCc2cc(C(CNS(=O)(=O)c3ccc(Cl)s3)N3CCOCC3)ccc21 (centres undefined) | -12 | 99*
CC(C)(C)NC(=O)c1nn2c(c1Cl)NC(c1ccccc1)CC2C(F)(F)F (centres undefined) | 2 | 11
CCOc1cc(/C=C(\C#N)c2nc3ccccc3[nH]2)cc(I)c1O | 0 | 88*
CC[n+]1ccc(C2C(C#N)=C(N)OC(C)=C2C(=O)O)cc1 (centres undefined) | -14 | -4
CCCCCCN1C[C@H](n2cc(-c3ccc(F)cc3)nn2)[C@@H](O)C[C@@H]1c1ccc(OC)cc1 | 1 | 67*
O=C(Cn1cnc([N+](=O)[O-])n1)Nc1cc(Oc2cccc(C(F)(F)F)c2)cc([N+](=O)[O-])c1 | -2 | 51*
CCn1cc(C(=O)N2c3ccc(F)cc3CCC2C)c(=O)c2ccc(C)nc21 (centres undefined) | -6 | 6
COc1cc(C)c(S(=O)(=O)Nc2ccccn2)cc1C | 0 | -2
CC12CC3CC(Br)(C1)CC(C(=O)NC(C)(C)CO)(C3)C2 (centres undefined) | -11 | 4
Clc1ccc(Cl)c(NCc2nnc3n2CCCCC3)c1 | -1 | 1
CCN1CCN(c2ncc3c(n2)CCN(Cc2cc(F)cc(F)c2)C3)CC1 | -2 | 23
Cc1ccc(NCCC(=O)c2cccc([N+](=O)[O-])c2)cc1 | -5 | 27
Cn1nc(C(=O)NCc2ccc(Cl)cc2)c2c1CCN(C(=O)c1cccs1)C2 | 1 | 6
